Measured values published in the supplement of paper PMC10646978.
± gives the standard deviation.

What was measured:
Conditions in all cases: modulator concentration 10 µM
[1] = tested on: RAW-Dual (murine macrophage reporter line); experiment: NF-kB reporter (SEAP) activity fold change vs agonist alone; higher = enhanced NF-kB activity
Procedure, shortened: (§1)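 In 384-well plates holding 50 000 RAW-Dual murine macrophage reporter cells per well, compound at 10 μM final was pre-incubated for 1 hour at 37 °C, after which a PRR agonist was added overnight. Supernatant SEAP read with QUANTI-Blue at 620 nm absorbance reported NF-κB, and Lucia luciferase read with QUANTI-Luc luminescence reported IRF. Fold change values come from dividing each reporter signal by the mean of agonist-only control wells on the same plate, averaged over replicate plates with propagated errors.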

[2] = tested on: RAW-Dual (murine macrophage reporter line); experiment: IRF reporter (Lucia luciferase) activity fold change vs agonist alone; higher = enhanced IRF activity
Procedure, shortened: as §1

[3] = tested on: RAW-Dual (murine macrophage reporter line); experiment: viability score (confluency relative to resting cells, overnight) (fraction); higher = more viable, active = viable (0.7 or more)
Procedure, shortened: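 RAW-Dual macrophages in 384-well plates were treated overnight with compound at 10 μM final. IncuCyte imaging recorded confluency, and IncuCyte software built two confluency masks across every imaged well. The viability score expresses confluency relative to resting cells and was judged against a cutoff, which a compound met only if both masks exceeded 70% of resting cells.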

[4] = agonist: CpG ODN 1826 0.5 ug/mL

Row | Structure (SMILES) | NF-kB reporter [1, 4] | NF-kB reporter ([1]; agonist: LPS 0.1 ug/mL) | NF-kB reporter ([1]; agonist: MPLA […]) | IRF reporter ([2]; agonist: 3'3'-cGAMP 10 ug/mL) | IRF reporter ([2]; agonist: LPS 0.1 ug/mL) | IRF reporter ([2]; agonist: MPLA […]) | viability score [3]
1 | CC1=NN(C(=O)c2cccnc2)C(O)(c2ccccc2)C1 (configuration not stated) | 0.893 ± 0.071 | 0.969 ± 0.1 | 0.949 ± 0.041 | 0.951 ± 0.09 | 1.05 ± 0.13 | 1.1 ± 0.2 | 0.994 (active)
2 | O=C(Nc1ccc(F)c([N+](=O)[O-])c1)c1cccs1 | 1.07 ± 0.072 | 1.2 ± 0.098 | 1.11 ± 0.067 | 0.964 ± 0.037 | 1.61 ± 0.14 | 1.37 ± 0.13 | 0.975 (active)
3 | Cc1cccc(Nc2ccccc2C(=O)O)c1C | 0.847 ± 0.063 | 0.923 ± 0.13 | 0.962 ± 0.035 | 1.03 ± 0.075 | 1.03 ± 0.092 | 0.98 ± 0.089 | 0.999 (active)
4 | COC(=O)C1=CN(CC2CCCO2)C=C(C(=O)OC)C1c1ccccc1Cl (configuration not stated) | 1.67 ± 0.13 | 1.21 ± 0.069 | 2.32 ± 0.14 | 0.796 ± 0.051 | 0.845 ± 0.066 | 0.686 ± 0.043 | 0.982 (active)
5 | Nc1ccc(S(N)(=O)=O)cc1 | 1.1 ± 0.094 | 0.993 ± 0.069 | 1 ± 0.088 | 1.22 ± 0.27 | 0.933 ± 0.038 | 0.904 ± 0.072 | 0.994 (active)
6 | CCCN1CCC(NCCc2cccc(Cl)c2)CC1 | 0.11 ± 0.018 | 0.9 ± 0.14 | 1.18 ± 0.091 | 0.704 ± 0.045 | 1.13 ± 0.18 | 1.13 ± 0.17 | 1 (active)
7 | O=C(Nc1ccncc1)c1ccc(OCC2CCOCC2)nc1 | 1.15 ± 0.063 | 1.39 ± 0.12 | 1.28 ± 0.082 | 1.22 ± 0.083 | 1.28 ± 0.11 | 1.24 ± 0.34 | 0.996 (active)
8 | CCOc1ccc(CC(=O)N2C3C=CCC2CC3)cc1 (configuration not stated) | 0.942 ± 0.1 | 1.09 ± 0.1 | 1.01 ± 0.061 | 1.02 ± 0.047 | 1.22 ± 0.16 | 1.31 ± 0.47 | 0.971 (active)
9 | Cn1c(=O)cc(N2CCC[C@@H](N)C2)n(Cc2cc(F)ccc2C#N)c1=O | 0.989 ± 0.074 | 1.02 ± 0.055 | 1.02 ± 0.044 | 0.225 ± 0.013 | 0.971 ± 0.061 | 0.886 ± 0.082 | 1 (active)
10 | Cc1ccc(C)c(C(=O)c2ccccc2NC(=O)c2ccccn2)c1 | 0.733 ± 0.041 | 0.85 ± 0.071 | 0.839 ± 0.054 | 1.01 ± 0.068 | 1.18 ± 0.15 | 1.11 ± 0.13 | 1.01 (active)
11 | COc1ccc(-c2coc3cc(O)cc(O)c3c2=O)cc1 | 1.87 ± 0.54 | 1.27 ± 0.083 | 1.73 ± 0.13 | 0.919 ± 0.071 | 1.32 ± 0.18 | 1.37 ± 0.14 | 0.623 (inactive)
12 | Cc1c(Cl)ccc2c1NC(C(=O)O)C1CC=CC21 (configuration not stated) | 0.814 ± 0.045 | 1.05 ± 0.092 | 0.755 ± 0.063 | 0.615 ± 0.034 | 1.19 ± 0.091 | 1.13 ± 0.099 | 0.994 (active)
13 | CN1CC(c2ccccc2)OC1=O (configuration not stated) | 1.06 ± 0.17 | 0.949 ± 0.083 | 1.08 ± 0.093 | 1.07 ± 0.033 | 1.32 ± 0.2 | 1.29 ± 0.23 | 1 (active)
14 | CC1(C)Cc2ccccc2C(=C(C#N)C#N)N1 | 1.01 ± 0.08 | 0.912 ± 0.068 | 1.06 ± 0.1 | 1.03 ± 0.041 | 1.33 ± 0.2 | 1.5 ± 0.34 | 1.01 (active)
15 | CCCCc1nc2cc(/C=C/C(=O)NO)ccc2n1CCN(CC)CC | 1.6 ± 0.08 | 1.77 ± 0.14 | 2.71 ± 0.12 | 0.0513 ± 0.0098 | 0.266 ± 0.019 | 0.424 ± 0.05 | 0.0718 (inactive)
16 | NCCNc1ccc(NCCN)c2c1C(=O)c1ccncc1C2=O.O=C(O)/C=C\C(=O)O.O=C(O)/C=C\C(=O)O | 0.917 ± 0.04 | 1 ± 0.085 | 1.13 ± 0.066 | 1.02 ± 0.049 | 1.36 ± 0.29 | 1.66 ± 0.55 | 0.97 (active)
17 | CNCCCC12CCC(c3ccccc31)c1ccccc12.Cl | 0.507 ± 0.083 | 1.1 ± 0.24 | 1.32 ± 0.074 | 0.542 ± 0.038 | 1.36 ± 0.34 | 2.48 ± 0.34 | 0.29 (inactive)
18 | Cc1cnc(NC(=O)C2=C(O)c3ccccc3S(=O)(=O)N2C)s1 | 1.24 ± 0.18 | 1.06 ± 0.41 | 0.953 ± 0.066 | 0.927 ± 0.036 | 1.15 ± 0.29 | 0.987 ± 0.089 | 1.01 (active)
19 | COc1ccccc1OCC(O)COC(N)=O (configuration not stated) | 1.56 ± 0.26 | 1.28 ± 0.17 | 0.938 ± 0.058 | 0.93 ± 0.041 | 1.49 ± 0.15 | 1.21 ± 0.12 | 0.985 (active)
20 | CC(=O)N[C@@H](CS)C(=O)O | 1.1 ± 0.082 | 1.05 ± 0.096 | 1.04 ± 0.052 | 0.931 ± 0.065 | 0.982 ± 0.076 | 1.04 ± 0.087 | 0.995 (active)
21 | CSc1nc2cccc(F)c2c(=O)n1C1CC1 | 1.06 ± 0.078 | 1.02 ± 0.093 | 1.18 ± 0.076 | 1.09 ± 0.051 | 1.31 ± 0.25 | 1.52 ± 0.38 | 0.67 (inactive)
22 | Cc1ccc(/C(=C\CN2CCCC2)c2ccccn2)cc1.Cl.O | 0.96 ± 0.26 | 1.11 ± 0.056 | 1.05 ± 0.073 | 0.672 ± 0.03 | 1.09 ± 0.13 | 1.31 ± 0.18 | 0.553 (inactive)
23 | Cl.NCCCC[C@H](N)C(=O)O | 1.03 ± 0.31 | 0.949 ± 0.063 | 1.01 ± 0.064 | 0.867 ± 0.052 | 1.2 ± 0.14 | 1.12 ± 0.18 | 1.01 (active)
24 | COCc1cc(C)nc2sc(C(=O)c3cccc([N+](=O)[O-])c3)c(N)c12 | 0.804 ± 0.063 | 0.719 ± 0.034 | 0.78 ± 0.29 | 0.943 ± 0.043 | 1.36 ± 0.12 | 1.53 ± 0.14 | 1.01 (active)
25 | O=S(=O)(NCc1ccc(-c2cccnc2)nc1)c1ccc(OC(F)(F)F)cc1 | 0.947 ± 0.068 | 1.01 ± 0.091 | 0.873 ± 0.058 | 0.961 ± 0.054 | 1.09 ± 0.066 | 1.16 ± 0.11 | 1.01 (active)
26 | O=C(O)c1ccc(NC(=O)c2cccc(F)c2)cc1 | 1.09 ± 0.091 | 1.01 ± 0.1 | 0.962 ± 0.061 | 0.963 ± 0.035 | 1.08 ± 0.056 | 0.994 ± 0.18 | 0.998 (active)
